This is a sample that favours compounds with a hit; in the whole collection about 0.43% have one here.
aGal spleen mod: qHTS Assay for Inhibitors and Activators of Human alpha-Galactosidase From Spleen Homogenate | human spleen homogenate, 4MU-alpha-Gal fluorescence, 40 min | AID 2107, 2009 | 240,000 compounds, 0.008% hits | Alpha-galactosidase A (Homo sapiens), P06280 | Potency, µM (titrated, usually from 80 µM), inactives show at the top dose activity change, negative = inhibition, most hits filed as inhibitors;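 also: potency is read from the fitted curve at half-maximal effect; 0% = enzyme with vehicle and -100% = no enzyme basal signal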
Target sequence (P06280 32-429 limits assumed): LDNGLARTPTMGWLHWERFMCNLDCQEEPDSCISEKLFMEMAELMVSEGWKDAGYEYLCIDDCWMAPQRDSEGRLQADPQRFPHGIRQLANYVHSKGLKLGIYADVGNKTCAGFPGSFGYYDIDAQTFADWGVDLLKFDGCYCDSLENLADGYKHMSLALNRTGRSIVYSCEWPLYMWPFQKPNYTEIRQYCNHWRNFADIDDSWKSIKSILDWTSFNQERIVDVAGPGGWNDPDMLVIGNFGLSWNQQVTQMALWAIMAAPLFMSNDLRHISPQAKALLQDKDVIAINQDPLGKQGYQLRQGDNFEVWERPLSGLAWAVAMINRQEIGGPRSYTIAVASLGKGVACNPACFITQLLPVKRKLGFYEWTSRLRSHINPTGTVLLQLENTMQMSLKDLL
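Human spleen homogenate (1 ug) as enzyme source, 4-methylumbelliferyl-alpha-D-galactopyranoside 1 mM final, citrate/phosphate pH 5.0 with 0.01% Tween-20. Compounds 40 min at 37C, NaOH/glycine stop; fluorescence Ex 365/Em 440, Hill-fit AC50.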
GAA inh: qHTS Assay for Inhibitors of Human alpha-Glucosidase as a Potential Chaperone Treatment of Pompe Disease. purified human GAA, 4-MU-alpha-glucoside fluorescence. Potency, µM (top dose mostly 76.9 µM), for inactives: top-dose activity change, negative = inhibition, most hits filed as inhibitors. 200,000 compounds, 0.005% hits. AID 1466, 2008;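 also: potency is read from the fitted curve at half-maximal effect; plate controls were uninhibited enzyme wells for no effect and no-enzyme background for full effect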
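Human alpha-glucosidase, 4 nM, pre-mixed with test compounds before 400 uM 4-methylumbelliferyl substrate; 20 min room temperature at pH 5.0. Fluorescence read after pH 10 stop; AC50 values from Hill-equation fits.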
GLA inh pH 4.5: qHTS Assay for Inhibitors of Human alpha-Galactosidase at pH 4.5; purified enzyme, 4-MU-alpha-Gal fluorescence, pH 4.5; activity change, negative = inhibition, % at 105 µM; AID 1467, 2008; 230,000 tested, under 10 active;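 also: 0% = full activity with enzyme and -100% = basal without enzyme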
GAA glycogen: qHTS Assay for Inhibitors and Activators of Human alpha-Glucosidase Cleavage of Glycogen | Lysosomal alpha-glucosidase (Homo sapiens), P10253 | recombinant GAA, glycogen substrate, Amplex Red glucose oxidase fluorescence | Potency, µM (doses to about 76.4 µM), without a hit: at the highest dose activity change, negative = inhibition, most hits filed as inhibitors | 300,000 compounds, 0.38% hits | AID 2100, 2009;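 also: potency is read from the fitted curve at half-maximal effect; 0% = full enzyme reaction and -100% = no-enzyme basal signal; the screen sought inhibitors and activators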
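qHTS, 1536-well; enzyme 4 nM final; cpd up to 77 uM; substrate bovine liver glycogen 30 ug; 50 mM citrate/phosphate pH 5.0, 0.01% Tween-20; 37 C, 40 min; Amplex Red detection 45 min RT; Hill fit → AC50.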
aGlu spleen mod: qHTS Assay for Inhibitors and Activators of Human alpha-Glucosidase From Spleen Homogenate; Lysosomal alpha-glucosidase (Homo sapiens), P10253; human spleen homogenate, 4-MU-alpha-glucoside fluorescence; Potency, µM (doses to about 79.9 µM), for inactives: top-dose activity change, negative = inhibition, usual class: inhibitors; 240,000 compounds, 0.006% hits;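 also: potency is read from the fitted curve at half-maximal effect; 0% = enzyme with vehicle and -100% = no enzyme basal signal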
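Human spleen homogenate (1 ug) incubated with compounds and 1 mM 4-methylumbelliferyl-alpha-D-glucopyranoside in pH 5.0 citrate/phosphate buffer, 37 C, 40 min. Stopped at pH 10; 4-MU fluorescence (Ex 365/Em 440 nm); AC50 by Hill fit.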
N370S GC mod: qHTS Assay for Inhibitors and Activators of N370S glucocerebrosidase as a Potential Chaperone Treatment of Gaucher Disease | Lysosomal acid glucosylceramidase (Homo sapiens), P04062 | N370S GC spleen homogenate, 4MU-glucoside fluorescence | Potency, µM (series often up to 59.4 µM), for inactives: at the top dose activity change, negative = inhibition, usual class: inhibitors | 330,000 compounds, 0.092% hits | AID 2101, 2009;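 also: potency is read from the fitted curve at half-maximal effect; 0% = full enzyme activity and -100% = no enzyme basal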
Numbers without * were called inactive; u = inconclusive; x = no result given; [ ] = dose if it differs, or a comment. Calls follow the shape of the dose curve; as a rule, active = well fitted curve in the direction sought with a large enough effect; inconclusive = small, poorly fitted or top-dose-only effect, or another doubt; inactive = no such curve, though single readings can be large; an effect the other way counts as inactive or inconclusive.

SMILES	aGal spleen mod	GAA inh	GLA inh pH 4.5	GAA glycogen	aGlu spleen mod	N370S GC mod
c1ccc(-c2ccc(N3CC4(CCNCC4)C3)cc2)cc1	1%	x	x	x	-12%	u
COc1ccc(Br)cc1CNC(=O)Nc1cccs1	2%	-8%	1	u	-18%	-19%
C#CCOCCOCCOCCNc1nc(N2CCN(C(=O)CCCCCCCCCCNC(=O)[C@H](CCCCN)n3cc(CCO)nn3)CC2)nc(N2CCN(C(=O)CCCCCCCCCCNC(=O)[C@H](CCCN=C(N)N)n3cc(C[C@@H](C)CC)nn3)CC2)n1	x	x	x	x	x	7.9µM*
CC[C@H](C)[C@H](NC(=O)[C@H](C)NC(=O)[C@H](Cc1cnc[nH]1)NC(=O)[C@@H]1CCCN1C(=O)CNC(=O)[C@H](CC(C)C)NC(=O)[C@H](CC(C)C)NC(=O)[C@H](Cc1ccc(O)cc1)NC(=O)CNC(=O)[C@H](C)NC(=O)[C@H](CO)NC(=O)[C@H](CC(N)=O)NC(=O)[C@H](CC(C)C)NC(=O)[C@@H](NC(=O)[C@H](Cc1c[nH]c2ccccc12)NC(=O)CN)[C@@H](C)O)C(=O)O	6%	x	x	x	-12%	12%
O=C(CN1CCOc2ccccc21)NCc1ccco1	12%	7%[15.4 µM]	2	1%	5%	9%
C[C@@H](c1ccccc1)N1C(=O)[C@H]2[C@H]3[C@H](O)[C@H](O)C/C(=N/NC(=O)OCc4ccccc4)[C@H]3CC[C@@H]2C1=O	3%[17.5 µM]	x	x	x	-1%[17.4 µM]	11%[12.8 µM]
O=c1cc2c(=O)oc3cc(O)c(O)oc3c2c(O)c1O	4%	-3%	-2	8.9µM*	4%	-13%
COc1ccc(CCN2C(=O)CC(Nc3ccc(N4CCOCC4)cc3)C2=O)cc1OC (centres undefined)	0%	-1%	8	16µM*	-5%	-9%
Cc1ccc(CNc2nc(C)nc3sc4c(c23)CCC4)cc1	-8%	-4%	-2	1%	0%	13%
COc1cccc(OCC(=O)NNC(=S)Nc2ccc(Cl)cc2Cl)c1	12%	8%	-1	56µM*	8%	4%
O=C(NCc1ccccc1Cl)c1ccc(CS(=O)(=O)c2ccc(Br)cc2)o1	x	x	x	45µM*	x	x
Brc1ccc(-c2nc3ncccn3c2NC2CCCCC2)o1	4%	-8%	7	25µM*	5%	10%
CCCC[C@H](NC(=O)[C@H](CC(C)C)NC(=O)CNC(=O)[C@@H](NC(=O)[C@H](Cc1ccccc1)NC(=O)[C@H](CO)NC(=O)[C@@H](N)CC(=O)O)C(C)C)C(N)=O	13%	x	x	x	8%	5%
Cc1ccccc1N1C(S)=C(C#N)C(=O)NC12CCCCC2	0%	u	3	9%	-6%	11%
CCN1CCS/C1=C/C=C/C1=[N+](CC)CCS1	-20%	u	u	-9%	u	7.9µM*
CC(C)CN(CCCNC(=O)c1cc(-c2cccs2)nc2ccccc12)CC(C)C	x	x	x	12%[76.3 µM]	x	x
O=C1NC(=O)C(Cc2ccc(OCCN3COc4ccccc4C3=O)cc2)S1 (centres undefined)	4%	x	x	x	-4%	8%
O=[N+]([O-])c1cc2nc(O)c(O)nc2cc1[N+](=O)[O-]	-3%	x	-10	x	-10%	13µM*
COCCn1cnc2c1-c1ccc(OC)c(c1)OC/C=C\COc1cccc-2c1	-5%	x	x	x	-15%	3%
COc1cccc(-c2nc(N(C)C)c3ccccc3n2)c1	-3%	x	x	x	5%	-9%
CCOc1ccccc1C(=O)N(Cc1cccs1)c1ccc(Cl)cc1	x	x	x	8%[76.3 µM]	x	x
CSCC[C@H](NC(=O)[C@H](CC(C)C)NC(=O)[C@@H]1CCCN1C(=O)[C@H](Cc1ccccc1)NC(=O)[C@H](Cc1ccccc1)NC(=O)[C@H](CCC(N)=O)NC(=O)[C@H](CCC(N)=O)NC(=O)[C@@H]1CCCN1C(=O)[C@H](CCCCN)NC(=O)[C@@H]1CCCN1C(=O)[C@@H](N)CCCN=C(N)N)C(N)=O	3%	x	x	x	-1%	6%
CCOC(=O)Nc1sc(NS(=O)(=O)c2ccc(C)cc2)nc1C	-8%	u	8	28µM*	-2%	x
COc1ccccc1N1C(=O)CC(N(O)c2ccccc2)C1=O (centres undefined)	-2%	1%	-1	u	0%	-2%
O=C(O)c1ccc(-c2ccc3cc(C45CC6CC(CC(C6)C4)C5)c(O)cc3c2)cc1	-7%	x	x	x	2%	-8%
SMILES	aGal spleen mod	GAA inh	GLA inh pH 4.5	GAA glycogen	aGlu spleen mod	N370S GC mod
COc1cc(-c2nc3ncccn3c2Nc2ccc(C)cc2C)ccc1O	x	x	x	10µM*	x	x
C#CCOCCOCCOCCNc1nc(N2CCN(C(=O)CCCCCCCCCCNC(=O)[C@H](CCC(=O)O)n3cc(CCCCCN)nn3)CC2)nc(N2CCN(C(=O)CCCCCCCCCCNC(=O)[C@@H]([C@H](C)O)n3cc(C)nn3)CC2)n1	x	x	x	x	x	-21%
CCCn1c(C(CO)Nc2nc(-c3cccc(Br)c3)cs2)nc2ccccc21 (centres undefined)	x	x	x	2%[76.3 µM]	x	1.8µM*
CC(Sc1ccccc1)C(=O)N1CCN(S(=O)(=O)c2ccccc2F)CC1 (centres undefined)	x	x	x	-12%[76.3 µM]	x	3%
O=S(=O)(NCc1ccco1)c1ccc(S(=O)(=O)N2CCCC2)cc1	-18%	u	-6	35µM*	3%	16%
C=Cc1ccc(S(=O)(=O)O)cc1	-1%	x	x	x	-3%	-9%
Cc1ccc(S(=O)(=O)NC(=O)Nc2c(C)n(C)n(-c3ccccc3)c2=O)cc1	-8%	-1%	-2	16µM*	-9%	4%
Cc1ccc(/C=N/c2sc3c(c2C#N)CCCCC3)o1	4%	-3%	2	u	4%	7%
COc1cc(C(C(=O)NC(C)(C)C)N(C(=O)CNC(=O)c2cccs2)c2ccccc2)cc(OC)c1OC (centres undefined)	3%	6%	0	-1%	3%	13µM*
Cc1ccccc1NS(=O)(=O)c1ccc(C(=O)N2CCCC2)cc1	x	x	x	x	x	2%
O=C(N/N=C/c1ccc(O)c(O)c1)NC12CC3CC(CC(C3)C1)C2	x	x	x	10µM*	x	22%
Cc1cccc(NC(=S)N(CCCN2CCOCC2)Cc2cn(C)c3ccccc23)c1	-7%	0%	5	6%	-8%	7.9µM*
Cc1ccc(OCCC(=O)N2CCN(c3ccc(O)cc3)CC2)cc1	0%	x	-6	13µM*	-10%	-2%
Cc1ccc(S(=O)(=O)N/N=C/c2cc([N+](=O)[O-])ccc2O)cc1[N+](=O)[O-]	4%	-12%	-8	-6%	7%	2%
CCCCCC1(C)NC(=S)N(c2ccccc2)N1 (centres undefined)	0%	-4%	-3	35µM*	-2%	-5%
O=c1c(O[C@@H]2O[C@H](CO)[C@@H](O)[C@H](O)[C@H]2O)c(-c2ccc(O)c(O)c2)oc2cc(O)cc(O)c12	-7%	-1%[15.4 µM]	-15	3.5µM*	-10%	-15%
COc1cc(/C=N/n2c(-c3ccccc3)n[nH]c2=S)ccc1O	14%	-3%[15.4 µM]	-13	u	13%	14µM*
Cc1ccc(C2C3=C(CC(C)(C)CC3=O)OC3=C2C(=O)CC(C)(C)C3)cc1	1%	6%	-1	-9%	-2%	0%
CCOc1ccc(NC(=S)NNC(=S)Nc2cccc(C(F)(F)F)c2)cc1	1%	0%	-5	u	-1%	-3%
COc1cccc(Nc2nc(-c3cccs3)nc3ccccc23)c1	-4%	-3%	3	7%	1%	13µM*
C#CCOCCOCCOCCNc1nc(N2CCN(C(=O)CCCCCCCCCCNC(=O)[C@H]([C@@H](C)CC)n3cc(CCCCCN)nn3)CC2)nc(N2CCN(C(=O)CCCCCCCCCCNC(=O)[C@@H]([C@H](C)CC)n3cc(CCCCCN)nn3)CC2)n1	x	x	x	x	x	18µM*
O=C1[C@H]2[C@H]3[C@H](O)[C@H](O)C/C(=N/OCc4ccccc4)[C@H]3CC[C@@H]2C(=O)N1Cc1ccc2c(c1)OCO2	-3%[17.5 µM]	x	x	x	-3%[17.4 µM]	0%[12.8 µM]
COc1cc(C(CCN2CCOCC2)c2c(OC)cc(OC)c3c2OC(=O)CC3c2ccc(N(C)C)cc2)cc(OC)c1OC (centres undefined)	0%	x	-3	-21%	2%	u
CCOc1cc(/C=C2/NC(=O)N(Cc3ccccc3F)C2=O)ccc1O	5%	1%	-8	5.6µM*	-17%	-6%

Compound activity as filed in PubChem BioAssay.
